Compound activity: PubChem, National Center for Advancing Translational Sciences (NCATS)
Most compounds without a hit are left out; they make up all but 7.5% or so of the library.
ELG1 genotoxic: qHTS screen for small molecules that induce genotoxicity in human embryonic kidney (HEK293T) cells expressing luciferase-tagged ELG1; HEK293T ELG1-luciferase reporter, luminescence, 16 h; Potency, µM (highest dose often 46 µM), without a hit: top-dose activity change, positive = activation, usual class: activators; 1.3% of 330,000 active; also: % of control where 0% means no effect; nearly all actives have a fitted effect of over 60% in size
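Luminescence read-out: rising ELG1-luciferase signal, reflecting elevated ELG1 protein under genetic stress, flags genotoxic compounds. Cells were treated for 16 hr at 37 °C before ONE-Glo detection.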
NPC1 promoter act: qHTS Assay for NPC1 Promoter Activators. Potency, µM (titrated, usually from 9.22 µM), for the others: top-dose activation, most hits filed as activators. 2.4% of 320,000 active. Huh7 NPC1 promoter luciferase reporter, 24 h; also: % of control where 0% means no effect; nearly all actives have a fitted effect of over 60% in size
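In 1536-well qHTS, Huh7 cells harboring an NPC1 promoter–luciferase construct received compound for 24 h; activation was quantified by luminescence following luciferase reagent addition.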
SMN2 splice up: qHTS Assay for Enhancers of SMN2 Splice Variant Expression. HEK293 SMN2-luciferase splicing reporter, luminescence, 30-36 h. Potency, µM (top dose mostly 46.1 µM), without a hit: at the top dose activity change, positive = activation, most hits filed as activators. 2.8% of 210,000 active; also: % of control where 0% means no effect; nearly all actives have a fitted effect of over 55% in size
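qHTS luciferase splicing reporter: luminescence rises when SMN2 exon 7 is included in transfected HEK293 cells. Compound exposure lasted 30-36 h at 37C, with 4.5 mM final sodium butyrate as control, followed by a ONE-Glo read.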
Rab9 promoter act: qHTS Assay for Rab9 Promoter Activators. AID 485297, 2010. 2.8% of 320,000 active. Potency, µM (doses to about 9.22 µM), for the others: top-dose activation, negative = inhibition, actives largely listed as activators. Huh7 Rab9 promoter-luciferase reporter, luminescence, 24 h; also: % of control where 0% means no effect; nearly all actives have a fitted effect of over 60% in size
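Huh7 cells stably carrying Rab9 promoter–luciferase reporter, plated 1500 cells/well, compound added after 2 h and incubated 24 h at 37 °C; luciferase luminescence then read after 10 min with detection reagent.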
FLuc counter: qHTS profiling assay for firefly luciferase inhibitor/activator using purifed enzyme and Km concentrations of substrates (counterscreen for miR-21 project) | Luciferin 4-monooxygenase (Photinus pyralis), P08659 | purified FLuc, Km substrates, luminescence inhibition | Potency, µM (doses to about 57.5 µM), for the others: top-dose activity change, negative = inhibition, usual class: inhibitors | 6.9% of 360,000 active;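 also: plate controls were vehicle for no effect and reference inhibitor for full effect; nearly all actives have a fitted effect of over 55% in size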
Target sequence (P08659 whole entry, looked up): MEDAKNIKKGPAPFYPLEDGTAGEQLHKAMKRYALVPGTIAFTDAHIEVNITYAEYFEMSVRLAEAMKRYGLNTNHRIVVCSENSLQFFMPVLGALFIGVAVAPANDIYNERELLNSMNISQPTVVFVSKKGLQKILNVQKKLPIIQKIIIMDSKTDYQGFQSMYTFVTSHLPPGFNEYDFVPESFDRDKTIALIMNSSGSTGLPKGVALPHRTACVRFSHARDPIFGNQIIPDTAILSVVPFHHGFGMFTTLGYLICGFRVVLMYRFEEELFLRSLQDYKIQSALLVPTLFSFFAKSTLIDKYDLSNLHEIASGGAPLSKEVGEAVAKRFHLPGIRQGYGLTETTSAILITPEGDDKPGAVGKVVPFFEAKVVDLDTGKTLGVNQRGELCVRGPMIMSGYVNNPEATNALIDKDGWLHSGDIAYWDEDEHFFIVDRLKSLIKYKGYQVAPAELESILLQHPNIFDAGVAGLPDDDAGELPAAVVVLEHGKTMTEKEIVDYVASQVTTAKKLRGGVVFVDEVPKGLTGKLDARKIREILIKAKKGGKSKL
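Biochemical qHTS of compounds, final roughly 60 µM downward over six points, against 10 nM purified firefly luciferase using Km concentrations of substrates (10 uM D-luciferin, 10 uM ATP) in Tris acetate pH 7.5 buffer; luminescence output.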
* = called active by the depositor; ? = inconclusive; nt = not tested or not shown; [ ] = another dose, or the depositor's remark. Calls follow the shape of the dose curve; as a rule, active = well fitted curve in the direction sought with a large enough effect; inconclusive = small, poorly fitted or top-dose-only effect, or another doubt; inactive = no such curve, though single readings can be large; an effect the other way counts as inactive or inconclusive. Potency is read from the fitted curve at half-maximal effect.

SMILES | ELG1 genotoxic | NPC1 promoter act | SMN2 splice up | Rab9 promoter act | FLuc counter
Cc1[nH]c2ccc(C(=O)OCC(=O)Nc3cccc(S(N)(=O)=O)c3)cc2c1C | 4% | -2% | nt | 18% | 17µM*
O=S1(=O)CCN(C(CCO)c2cccc(C(F)(F)F)c2)CC1 (stereo not drawn) | 1% | -4% | -10% | -5% | -1%
CN(C)c1ccc(C2CC(c3c(O)n(C4CCCCC4)c(=O)[nH]c3=O)=Nc3ccccc3S2)cc1 (stereo not drawn) | nt | nt | nt | nt | -13%
CC(=O)O[C@H]1CC[C@@]2(C)C(=CC[C@@H]3[C@@H]4CC[C@H](c5cc(C(F)(F)F)n(C(C)=O)n5)[C@]4(C)CC[C@@H]32)C1 | nt | nt | -16%[9.22 µM] | nt | nt
CC1CCN(C(=O)c2ccc(NC(=O)c3nsc4ccccc34)cc2)CC1 | nt | nt | nt | nt | 7.6µM*
CC(=O)Nc1ccc(SCC(=O)c2cc(C)n(-c3ccccc3)c2C)cc1 | ? | ? | -20% | 3.5µM* | 5.4µM*
CC1CCCN(C(=O)CNC(=O)c2cccs2)C1 (stereo not drawn) | 22% | 4µM* | nt | ? | ?
CC1CCN(c2nc(-c3ccc(C(C)(C)C)cc3)nc3ccccc23)CC1 | nt | nt | -1% | nt | 5.4µM*
O=C(Nc1nc(-c2cccs2)c(C(=O)C(F)(F)F)s1)c1ccccc1 | -1% | 0% | -92% | -11% | 17µM*
Cc1ccc(C(=O)Nc2ccc(N3CCN(C)CC3)cc2)cc1 | ? | 2.2µM* | nt | 2.5µM* | 19µM*
Cc1ccc(-c2csc(N3C(=N)SCC3=O)n2)cc1 | 10µM* | ? | nt | 2.8µM* | 2.4µM*
COc1ccc(C(=O)Nc2cc(OCc3ccccc3)c(Cl)cc2Cl)cc1 | -3% | -3% | -15% | 0% | 1%
COc1ccc(C(=O)NC(=S)NNC(=O)c2ccccc2O)cc1 | 15% | 2% | nt | 0% | 21µM*
Cn1nnnc1SCC(=O)c1ccc2c(c1)OCCO2 | 9% | 23% | nt | ? | ?
CCOC(=O)C1(Cc2cccc(F)c2)CCN(Cc2cnn(CC)c2C)CC1 | 3% | -3% | nt | 0% | 5%
CCOc1ccc2nc(N3CCC(C(=O)N4CCN(C5CCCCC5)CC4)CC3)sc2c1 | 4% | 11% | -16% | 2% | -19%
Cc1cc2ncn(-c3ncccc3[N+](=O)[O-])c2cc1C | 0% | 1% | nt | -4% | -19%
COc1ccc([C@H]2[C@H](C(=O)C(C)(C)C)N3N=Cc4ccccc4C3C23C(=O)OC(C)(C)OC3=O)cc1 (stereo partly drawn) | -1% | -1% | 14µM* | 1% | -9%
Cc1cc(C(F)(F)F)nc2c(Cl)c(C(C)(C)C)nn12 | 0% | -1% | nt | 0% | -1%
Cc1ccc(NC(=S)NCCc2ccccc2)nc1 | ? | 27% | 25µM* | ? | 17µM*
O=C(Nc1nccs1)c1ccc(Br)s1 | ? | ? | nt | 4µM* | 15µM*
CC1(C)Cc2c(sc(NC(=O)c3ccc(Br)o3)c2C#N)CO1 | 22% | 2.5µM* | 13µM* | 3.5µM* | 2.4µM*
COc1ccc(C(=O)Nn2c(SCc3cccc([N+](=O)[O-])c3)nc3ccccc3c2=O)cc1 | 0.73µM* | 4µM* | nt | 3.5µM* | 5.4µM*
O=C(Nc1cccnc1Cl)c1cc2c(s1)-c1ccccc1OC2 | 11% | ? | nt | ? | ?
CC(=O)Nc1cccc(-c2nnc(-c3ccccc3)o2)c1 | 8.2µM* | 3.5µM* | 13µM* | 3.5µM* | 12µM*
SMILES | ELG1 genotoxic | NPC1 promoter act | SMN2 splice up | Rab9 promoter act | FLuc counter
CC(C)=CC(=O)Nc1nnc(-c2ccccc2)s1 | 2.9µM* | 2.2µM* | 11µM* | 1.4µM* | ?
COc1cc(NC(=S)N2CCCC(CO)C2)cc(OC)c1 (stereo not drawn) | 3% | -2% | 11% | 13% | ?
COc1ccccc1C(=O)N/C(N)=N/c1nc2ccccc2o1 | 16% | ? | 20% | ? | ?
CC(NC(=O)c1cc(COc2cccc(C(F)(F)F)c2)on1)c1nccs1 (stereo not drawn) | ? | ? | nt | 2.8µM* | 15µM*
CN(CCO)CCC(=O)NC1(C)CS(=O)(=O)CC1S(=O)(=O)O (stereo not drawn) | 4% | -1% | nt | 0% | 1%
O=C(Nc1ccc(N2CCOCC2)c(Cl)c1)c1ncn[nH]1 | 2% | 23% | 17% | 9% | 21µM*
COc1cccc(N=c2oc3ccc(OC)cc3cc2-c2nc3ccccc3[nH]2)c1 | nt | nt | ? | nt | 19µM*
CC(C)S(=O)(=O)C1=NSC2=NC(=O)/C(=C\c3ccc(-c4cccc(C(=O)O)c4)o3)C(=N)N21 | -9% | -3% | 1% | -3% | 13µM*
COc1ccc(-n2nc(C(=O)NCC(=O)N3CCN(c4ccccn4)CC3)c3ccccc3c2=O)cc1Cl | -14% | 22% | ? | ? | 3µM*
COc1ccc(-c2coc3cc(O)cc(O)c3c2=O)cc1OC | ? | 22% | nt | 24% | ?
CCOc1cc(CNC(=O)c2ccc3nc(CCc4ccccc4)oc3c2)ccc1OC | nt | nt | nt | nt | -11%
CC(=O)c1cc2c(cc1NC(=O)CSc1nc3ccccc3o1)OCO2 | 10µM* | 20% | ? | ? | 0%
COc1ccc(NC(C)=O)cc1NC(=O)c1ccc2ccccc2c1 | -13% | 3% | -6% | -5% | -20%
Cc1ccc(C(=O)Nc2ncc(C)s2)o1 | ? | 3.2µM* | 13µM* | 4µM* | 11µM*
COc1ccc(Nc2ccnc(Nc3ccc(OC)cc3)n2)cc1 | -4% | ? | 15% | ? | 7.6µM*
CC(=O)N1CCC(C(=O)Nc2ccc(S(=O)(=O)N3CCCCC3)cc2)CC1 | -1% | -2% | nt | 3% | 2%
COC(=O)C1=C(C)N(CCc2c[nH]c3ccc(OC)cc23)C(=O)C1 | -2% | 1% | -4% | 1% | -12%
CC1(C)C(=O)N(CCN2CCC(C(=O)c3ccc(F)cc3)CC2)c2ccccc21 | -27% | -13%[46.1 µM] | -27% | -27%[46.1 µM] | 1%
CC(C)(C)c1ccc(NC(=O)C2=CC=CN3CCS(=O)(=O)N=C23)cc1 | ? | 30% | nt | ? | nt
CCCSc1nnc(-c2c[nH]c3ccccc23)n1C | ? | 22% | -20% | 24% | 15µM*
C(=N\n1cnnc1)/c1ccc(OCc2cccc3ccccc23)cc1 | ? | ? | 14µM* | ? | ?
CCn1c(C(=O)NC2CCC(C)CC2)cc2sccc21 (stereo not drawn) | ? | 3.5µM* | nt | ? | 15µM*
O=C(C[n+]1cn(C(F)F)c2ccccc21)c1ccc(OC(F)F)cc1 | 16µM* | ? | ? | ? | ?
CN(C)/C=C/C(=O)c1cnc(-c2ccccc2)s1 | ? | 2µM* | 11µM* | 1.4µM* | 11µM*
